Data from PubChem BioAssay AID1159580 (chemical genetic matrix, 2015).
Out of some 5,500 compounds screened, about 2,000 (36%) were called active. Not shown: some 18% with an inconclusive outcome. Cut-off read from the data, not from the text of the source: active = normalized growth mostly below about 0.91 (no sharp cut-off); inconclusive = no clear call, values can overlap the other calls; inactive = mostly above about 0.92. The list shows a part of the results.

Test: chemical genetic growth profiling, strain panel (AID 1159580);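 note: tested at 20 µM; growth read once vehicle control cultures reached saturation at 30 °C; 1 = growth at the plate median or of vehicle wells; lower values mean less growth of the strain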
Settings: growth OD

Measured: normalized growth

C[C@@H]1[C@H]2[C@H](O[C@@H]3O[C@H](CO)[C@@H](O)[C@H](O)[C@H]3O)OC=C(C(=O)O)[C@H]2C[C@@H]1O
inactive: S. cerevisiae deletion strains, locus YAL013W, strain DEP1, hits give low values 1.01 | S. cerevisiae deletion strains, locus YBR021W, strain FUR4, hits give low values 1.05 | S. cerevisiae deletion strains, locus YBR229C, strain ROT2, hits give low values 0.964 | S. cerevisiae deletion strains, locus YCL029C, strain bik1, hits give low values 0.963 | S. cerevisiae deletion strains, locus YDL035C, strain GPR1, hits give low values 1.02 | S. cerevisiae deletion strains, locus YDL074C, strain BRE1, hits give low values 1.08 | S. cerevisiae deletion strains, locus YDL101C, strain DUN1, hits give low values 0.98 | S. cerevisiae deletion strains, locus YDL134C, strain PPH21, hits give low values 0.999 | S. cerevisiae deletion strains, locus YDL185W, strain tfp1, hits give low values 0.962 | S. cerevisiae deletion strains, locus YDL192W, strain arf1, hits give low values 1.03 | S. cerevisiae deletion strains, locus YDR101C, strain arx1, hits give low values 1.01 | S. cerevisiae deletion strains, locus YDR162C, strain NBP2, hits give low values 0.963 | S. cerevisiae deletion strains, locus YDR318W, strain mcm21, hits give low values 0.986 | S. cerevisiae deletion strains, locus YDR388W, hits give low values 0.996 | S. cerevisiae deletion strains, locus YDR502C, strain sam2, hits give low values 1 | S. cerevisiae deletion strains, locus YEL061C, strain CIN8, hits give low values 0.999 | S. cerevisiae deletion strains, locus YER110C, hits give low values 0.974 | S. cerevisiae deletion strains, locus YER155C, strain BEM2, hits give low values 1.02 | S. cerevisiae deletion strains, locus YER167W, strain BCK2, hits give low values 1 | S. cerevisiae deletion strains, locus YGL078C, strain dbp3, hits give low values 0.986 | S. cerevisiae deletion strains, locus YGL086W, strain mad1, hits give low values 1.01 | S. cerevisiae deletion strains, locus YGL248W, strain PDE1, hits give low values 0.987 | S. cerevisiae deletion strains, locus YGR078C, strain PAC10, hits give low values 0.984 | S. cerevisiae deletion strains, locus YGR135W, strain pre9, hits give low values 0.98 | S. cerevisiae deletion strains, locus YGR252W, strain gcn5, hits give low values 0.995 | S. cerevisiae deletion strains, locus YHR030C, strain SLT2, hits give low values 1.01 | S. cerevisiae deletion strains, locus YHR079C, strain IRE1 (second series), hits give low values 0.985 | S. cerevisiae deletion strains, locus YHR094C, strain hxt1, hits give low values 0.991 | S. cerevisiae deletion strains, locus YHR129C, strain ARP1, hits give low values 1 | S. cerevisiae deletion strains, locus YHR200W, strain rpn10, hits give low values 0.99 | S. cerevisiae deletion strains, locus YIL066C, strain RNR3, hits give low values 1 | S. cerevisiae deletion strains, locus YIL073C, strain SPO22, hits give low values 1.01 | S. cerevisiae deletion strains, locus YIL125W, strain kgd1, hits give low values 0.978 | S. cerevisiae deletion strains, locus YIR030C, strain dcg1, hits give low values 0.995 | S. cerevisiae deletion strains, locus YJL095W, strain BCK1, hits give low values 0.996 | S. cerevisiae deletion strains, locus YJL134W, strain LCB3, hits give low values 0.988 | S. cerevisiae deletion strains, locus YJL168C, strain set2, hits give low values 1.01 | S. cerevisiae deletion strains, locus YJL187C, strain SWE1 (second series), hits give low values 0.987 | S. cerevisiae deletion strains, locus YJR043C, strain POL32, hits give low values 1.01 | S. cerevisiae deletion strains, locus YKL009W, strain mrt4, hits give low values 1.03 | S. cerevisiae deletion strains, locus YKL068W, hits give low values 0.977 | S. cerevisiae deletion strains, locus YKL085W, strain MDH1 (second series), hits give low values 0.987 | S. cerevisiae deletion strains, locus YKL085W, strain MDH1, hits give low values 0.987 | S. cerevisiae deletion strains, locus YKR001C, strain vps1, hits give low values 0.983 | S. cerevisiae deletion strains, locus YLR039C, strain RIC1, hits give low values 1.03 | S. cerevisiae deletion strains, locus YLR058C, strain SHM2, hits give low values 0.977 | S. cerevisiae deletion strains, locus YLR102C, strain apc9, hits give low values 0.987 | S. cerevisiae deletion strains, locus YLR262C, strain YPT6, hits give low values 0.908 | S. cerevisiae deletion strains, locus YLR268W, strain sec22, hits give low values 1.02 | S. cerevisiae deletion strains, locus YLR330W, strain CHS5, hits give low values 1.01 | S. cerevisiae deletion strains, locus YLR342W, strain FKS1 (second series), hits give low values 1.11 | S. cerevisiae deletion strains, locus YLR371W, strain rom2, hits give low values 0.978 | S. cerevisiae deletion strains, locus YLR418C, strain cdc73, hits give low values 0.984 | S. cerevisiae deletion strains, locus YML016C, strain PPZ1, hits give low values 0.998 | S. cerevisiae deletion strains, locus YML032C, strain rad52, hits give low values 0.995 | S. cerevisiae deletion strains, locus YML124C, strain tub3, hits give low values 0.992 | S. cerevisiae deletion strains, locus YMR078C, strain ctf18, hits give low values 0.976 | S. cerevisiae deletion strains, locus YMR223W, strain ubp8, hits give low values 1.02 | S. cerevisiae deletion strains, locus YMR307W, strain GAS1, hits give low values 1.16 | S. cerevisiae deletion strains, locus YNL067W, strain RPL9B, hits give low values 0.992 | S. cerevisiae deletion strains, locus YNL128W, strain TEP1, hits give low values 1 | S. cerevisiae deletion strains, locus YNL233W, strain BNI4, hits give low values 1.01 | S. cerevisiae deletion strains, locus YNL250W, strain rad50, hits give low values 0.992 | S. cerevisiae deletion strains, locus YNL271C, strain bni1, hits give low values 0.994 | S. cerevisiae deletion strains, locus YNL298W, strain CLA4, hits give low values 0.991 | S. cerevisiae deletion strains, locus YNL307C, strain MCK1, hits give low values 0.986 | S. cerevisiae deletion strains, locus YNR052C, strain pop2, hits give low values 0.96 | S. cerevisiae deletion strains, locus YOL012C, strain htz1 0.853 | S. cerevisiae deletion strains, locus YOL147C, strain pex11, hits give low values 0.991 | S. cerevisiae deletion strains, locus YOR061W, strain CKA2, hits give low values 0.962 | S. cerevisiae deletion strains, locus YOR069W, strain VPS5, hits give low values 0.999 | S. cerevisiae deletion strains, locus YOR136W, strain idh2, hits give low values 0.989 | S. cerevisiae deletion strains, locus YOR144C, strain elg1, hits give low values 0.981 | S. cerevisiae deletion strains, locus YOR184W, strain ser1, hits give low values 1.02 | S. cerevisiae deletion strains, locus YOR316C, strain cot1, hits give low values 0.981 | S. cerevisiae deletion strains, locus YPR119W, strain clb2, hits give low values 0.999 | S. cerevisiae deletion strains, locus YPR141C, strain kar3, hits give low values 0.97 | S. cerevisiae deletion strains, locus YPR163C, strain tif3, hits give low values 0.989 | S. cerevisiae deletion strains, locus YPR167C, strain met16, hits give low values 0.973 | S. cerevisiae deletion strains, strain wtn01, hits give low values 1.01 | S. cerevisiae strains, strain wild type, hits give low values 1
